Measured values published in the supplement of paper PMC9694430.
Where a name gives a salt, the structure may show the parent alone.

test system: LOC_OS01G51400-cb002; assay: thermal shift delta Tm vs DMSO control; higher = stronger stabilization (binding); settings: 12.5 µM; protein concentration 2 µM
How it was run: (§1)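 Rice kinase domain constructs were expressed in E. coli, purified, and tested by differential scanning fluorimetry with compound added in DMSO. Each well of a 96-well plate held 19.5 μl of 2 μM kinase in 100 mM potassium phosphate pH 7.5, 150 mM NaCl, 10% glycerol and 5 × SYPRO Orange, and fluorescence was read from 25°C to 95°C at 0.05°C/s. The melting temperature shift is the mean of triplicates, taken against protein with DMSO alone after Boltzmann fitting.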

SMILES | thermal shift delta Tm
Cc1cnc(Nc2ccc(OCCN3CCCC3)cc2)nc1Nc1cccc(S(=O)(=O)NC(C)(C)C)c1 | 0.43 °C
CN1CCN(CCOc2cc(OC3CCOCC3)c3c(Nc4c(Cl)ccc5c4OCO5)ncnc3c2)CC1 [Saracatinib (AZD0530)] | 0.26 °C
Cn1cc(-c2ccc(F)c(C(F)(F)F)c2)nc1C1CCN(c2ncnc3[nH]ncc23)CC1 | -0.2 °C
O=C(O)c1ccc2c(c1)nc(Nc1cccc(Cl)c1)c1ccncc12 [Silmitasertib (CX-4945)] | 0.3 °C
Cn1c(=O)c(F)c(Nc2ccc(I)cc2F)c2c(=O)n(C[C@@H](O)CO)cnc21 | 0.57 °C
O=C(NC[C@H](O)CO)c1ccncc1Nc1ccc(I)cc1F | -0.03 °C
COc1c(C)c(C(=O)c2ccc(N)c(C(=O)O)c2)n2ccccc12 | 0.21 °C
COc1cc(N2CCC(N)CC2)ccc1Nc1ncc(Cl)c(-c2c[nH]c3ccccc23)n1 | 1.21 °C
C=CC(=O)Nc1ccc2ncnc(Nc3ccc(OCc4cccc(F)c4)c(Cl)c3)c2c1 | 0.29 °C
CCS(=O)(=O)N1CCN(c2ccc(Nc3ncc(C(N)=O)c(NC4CC4)n3)cc2)CC1 | 1.11 °C
O=C1c2ccc(Nc3ccc(F)cc3F)cc2CCc2ccc(OC[C@H](O)CO)cc21 [Skepinone-L] | -0.11 °C
CCN1C(=O)CNc2ncc(-c3ccc(-c4nc[nH]n4)nc3C)nc21 | -0.29 °C
Cc1ccc(CNc2ncnc3ccc(-c4ccc(CO)o4)cc23)o1 | 0.24 °C
CCc1cncnc1N1CCN(Cc2nc3ccc(C(F)(F)F)cc3[nH]2)CC1 | 0.42 °C
Cc1cc(CN2CCN(c3c(Br)cnc4nc(-c5ccc(N6CCN(C)CC6)cc5)[nH]c34)CC2)no1 | 0.84 °C
Cc1nc(-c2cn3c(n2)-c2ccc(-c4cnn(C(C)(C)C(N)=O)c4)cc2OCC3)n(C(C)C)n1 [Taselisib (GDC 0032)] | 0.03 °C
Cc1ccc(NC(=O)c2ccc(CN3CCN(C)CC3)cc2)cc1Nc1nccc(-c2cccnc2)n1 [Imatinib Mesylate (STI571)] | 0.08 °C
O=c1cc(N2CCOCC2)oc2c(-c3ccccc3)cccc12 | 0.33 °C
Nc1ncccc1-c1nc2ccc(-c3ccccc3)nc2n1-c1ccc(C2(N)CCC2)cc1 [Miransertib (ARQ 092) HCl] | 0.08 °C

SMILES | thermal shift delta Tm
CNS(=O)(=O)C[C@H]1CC[C@H](N(C)c2[nH]cnc3nccc2-3)CC1 [Oclacitinib] | 0.26 °C
N#Cc1ccc2[nH]c(O)c(-c3ccc(CN4CCOCC4)cn3)c2c1 | 0.34 °C
C[C@]1(O)C[C@@H](c2nc(-c3ccc4ccc(-c5ccccc5)nc4c3)c3c(N)nccn32)C1 [Linsitinib (OSI-906)] | 0.44 °C
CN1CCC(COc2cnc(-c3cccc(Cn4nc(-c5cccc(C#N)c5)ccc4=O)c3)nc2)CC1 | 0.24 °C
CC(C)(C)c1nc(-c2ccc(NC(=O)Nc3cccc(C(F)(F)F)c3)c3ccccc23)c2c(N)nccn12 [kira6] | 0.79 °C
Oc1c(F)cc(-c2cnccc2-c2ccc(N3CCOCC3)cc2)cc1F | 0.36 °C
CC(C)[C@H](CO)Nc1nc(Nc2cccc(Cl)c2)c2ncn(C(C)C)c2n1 [Purvalanol A] | 0.45 °C
CNC(=O)c1cc(Oc2ccc(NC(=O)Nc3ccc(Cl)c(C(F)(F)F)c3)cc2)ccn1 [Sorafenib] | 0.71 °C
O=c1cc(-c2cccc3c2Sc2ccccc2S3)oc(N2CCOCC2)c1 | -0.12 °C
N#Cc1c(Oc2ccc(F)c(NC(=O)Cc3cccc(C(F)(F)F)c3)c2)ccc2nc(NC(=O)C3CC3)sc12 | 1.02 °C
CC[C@@](C)(Nc1ccnc(-c2c[nH]c3ncccc23)n1)C(=O)NCC(F)(F)F [Decernotinib (VX-509)] | 0.22 °C
CCNC(=O)Nc1ccc(-c2nc3c(c(N4CCOC[C@@H]4C)n2)CCN(C2COC2)C3)cc1 | -0.02 °C
COc1cc(OC)cc(N(CCNC(C)C)c2ccc3ncc(-c4cnn(C)c4)nc3c2)c1 | 0.26 °C
C[C@@]1(C(=O)Nc2ccc(F)nc2)CCCN1c1nc(Nc2cc(C3CC3)n[nH]2)c2cccn2n1 | 0.67 °C
O=C1CCc2c(Oc3ccc4c(c3)[C@@H]3[C@H](O4)[C@H]3c3nc4cc(C(F)(F)F)ccc4[nH]3)ccnc2N1 [Lifirafenib (BGB-283)] | 0.55 °C
O=C1Nc2ccc(CN3C(=O)CSC3=O)cc2/C1=C/c1cc(CN2CCOCC2)c[nH]1 | 0.13 °C
CN(c1ccccc1CNc1nc(Nc2ccc3c(c2)CC(=O)N3)ncc1C(F)(F)F)S(C)(=O)=O | 1.93 °C
Cc1nc(N)sc1-c1ccnc(Nc2ccc(N3CCOCC3)cc2)n1 | 0.68 °C

test system: T1, LOC_OS01G52050-cb004; assay: as above; settings: 12.5 µM; protein concentration 2 µM
T1 sequence (whole entry): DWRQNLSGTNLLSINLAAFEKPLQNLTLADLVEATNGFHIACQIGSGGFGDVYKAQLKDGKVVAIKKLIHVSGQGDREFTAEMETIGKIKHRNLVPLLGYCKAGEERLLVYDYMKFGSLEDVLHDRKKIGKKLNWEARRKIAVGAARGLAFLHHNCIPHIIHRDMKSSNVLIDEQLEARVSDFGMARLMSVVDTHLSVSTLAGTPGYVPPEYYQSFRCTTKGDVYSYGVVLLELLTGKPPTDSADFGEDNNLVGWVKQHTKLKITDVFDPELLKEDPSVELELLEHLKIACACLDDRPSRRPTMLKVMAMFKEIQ
How it was run: as §1

SMILES | thermal shift delta Tm
Cc1cnc(Nc2ccc(OCCN3CCCC3)cc2)nc1Nc1cccc(S(=O)(=O)NC(C)(C)C)c1 | 2.51 °C
CN1CCN(CCOc2cc(OC3CCOCC3)c3c(Nc4c(Cl)ccc5c4OCO5)ncnc3c2)CC1 [Saracatinib (AZD0530)] | 1.72 °C
Cn1cc(-c2ccc(F)c(C(F)(F)F)c2)nc1C1CCN(c2ncnc3[nH]ncc23)CC1 | 0.39 °C
O=C(O)c1ccc2c(c1)nc(Nc1cccc(Cl)c1)c1ccncc12 [Silmitasertib (CX-4945)] | 2.54 °C
Cn1c(=O)c(F)c(Nc2ccc(I)cc2F)c2c(=O)n(C[C@@H](O)CO)cnc21 | 0.27 °C
O=C(NC[C@H](O)CO)c1ccncc1Nc1ccc(I)cc1F | 0.02 °C
COc1c(C)c(C(=O)c2ccc(N)c(C(=O)O)c2)n2ccccc12 | 0.12 °C
COc1cc(N2CCC(N)CC2)ccc1Nc1ncc(Cl)c(-c2c[nH]c3ccccc23)n1 | 5.27 °C
C=CC(=O)Nc1ccc2ncnc(Nc3ccc(OCc4cccc(F)c4)c(Cl)c3)c2c1 | 6.13 °C
CCS(=O)(=O)N1CCN(c2ccc(Nc3ncc(C(N)=O)c(NC4CC4)n3)cc2)CC1 | 5.37 °C
O=C1c2ccc(Nc3ccc(F)cc3F)cc2CCc2ccc(OC[C@H](O)CO)cc21 [Skepinone-L] | 0.04 °C
CCN1C(=O)CNc2ncc(-c3ccc(-c4nc[nH]n4)nc3C)nc21 | -1.26 °C
Cc1ccc(CNc2ncnc3ccc(-c4ccc(CO)o4)cc23)o1 | 1.21 °C
CCc1cncnc1N1CCN(Cc2nc3ccc(C(F)(F)F)cc3[nH]2)CC1 | 0.17 °C
Cc1cc(CN2CCN(c3c(Br)cnc4nc(-c5ccc(N6CCN(C)CC6)cc5)[nH]c34)CC2)no1 | 0.67 °C
Cc1nc(-c2cn3c(n2)-c2ccc(-c4cnn(C(C)(C)C(N)=O)c4)cc2OCC3)n(C(C)C)n1 [Taselisib (GDC 0032)] | 0.13 °C
Cc1ccc(NC(=O)c2ccc(CN3CCN(C)CC3)cc2)cc1Nc1nccc(-c2cccnc2)n1 [Imatinib Mesylate (STI571)] | 0.02 °C
O=c1cc(N2CCOCC2)oc2c(-c3ccccc3)cccc12 | 0.42 °C
Nc1ncccc1-c1nc2ccc(-c3ccccc3)nc2n1-c1ccc(C2(N)CCC2)cc1 [Miransertib (ARQ 092) HCl] | 0.78 °C

SMILES | thermal shift delta Tm
CNS(=O)(=O)C[C@H]1CC[C@H](N(C)c2[nH]cnc3nccc2-3)CC1 [Oclacitinib] | 1.43 °C
N#Cc1ccc2[nH]c(O)c(-c3ccc(CN4CCOCC4)cn3)c2c1 | 0.44 °C
C[C@]1(O)C[C@@H](c2nc(-c3ccc4ccc(-c5ccccc5)nc4c3)c3c(N)nccn32)C1 [Linsitinib (OSI-906)] | -0.16 °C
CN1CCC(COc2cnc(-c3cccc(Cn4nc(-c5cccc(C#N)c5)ccc4=O)c3)nc2)CC1 | 0.04 °C
CC(C)(C)c1nc(-c2ccc(NC(=O)Nc3cccc(C(F)(F)F)c3)c3ccccc23)c2c(N)nccn12 [kira6] | 5.68 °C
Oc1c(F)cc(-c2cnccc2-c2ccc(N3CCOCC3)cc2)cc1F | -0.22 °C
CC(C)[C@H](CO)Nc1nc(Nc2cccc(Cl)c2)c2ncn(C(C)C)c2n1 [Purvalanol A] | 5 °C
CNC(=O)c1cc(Oc2ccc(NC(=O)Nc3ccc(Cl)c(C(F)(F)F)c3)cc2)ccn1 [Sorafenib] | 5.22 °C
O=c1cc(-c2cccc3c2Sc2ccccc2S3)oc(N2CCOCC2)c1 | -0.44 °C
N#Cc1c(Oc2ccc(F)c(NC(=O)Cc3cccc(C(F)(F)F)c3)c2)ccc2nc(NC(=O)C3CC3)sc12 | 0.32 °C
CC[C@@](C)(Nc1ccnc(-c2c[nH]c3ncccc23)n1)C(=O)NCC(F)(F)F [Decernotinib (VX-509)] | 0.18 °C
CCNC(=O)Nc1ccc(-c2nc3c(c(N4CCOC[C@@H]4C)n2)CCN(C2COC2)C3)cc1 | 0.23 °C
COc1cc(OC)cc(N(CCNC(C)C)c2ccc3ncc(-c4cnn(C)c4)nc3c2)c1 | 2.05 °C
C[C@@]1(C(=O)Nc2ccc(F)nc2)CCCN1c1nc(Nc2cc(C3CC3)n[nH]2)c2cccn2n1 | 0.49 °C
O=C1CCc2c(Oc3ccc4c(c3)[C@@H]3[C@H](O4)[C@H]3c3nc4cc(C(F)(F)F)ccc4[nH]3)ccnc2N1 [Lifirafenib (BGB-283)] | 2.71 °C
O=C1Nc2ccc(CN3C(=O)CSC3=O)cc2/C1=C/c1cc(CN2CCOCC2)c[nH]1 | 2.79 °C
CN(c1ccccc1CNc1nc(Nc2ccc3c(c2)CC(=O)N3)ncc1C(F)(F)F)S(C)(=O)=O | 8.95 °C
Cc1nc(N)sc1-c1ccnc(Nc2ccc(N3CCOCC3)cc2)n1 | 6.52 °C
